In PubChem BioAssay (NCATS):
Records with an inconclusive call do not appear. Active and inactive are the calls of the source. Calls follow the shape of the dose curve; as a rule, active = well fitted cell-killing curve with a large enough effect; inconclusive = small, poorly fitted or top-dose-only effect, or effect the other way; inactive = no such curve, though single readings can be large or run the other way.
Potency is read from the fitted curve at half-maximal effect.

Experiment: Quantitative High-Throughput drug screen in 47 multiple myeloma cell lines against the NCATS MIPE library collection: SKMM1_PLB cell viability assay (AID 1919863); also: nearly all actives have a fitted effect of over 35% in size; as to viability: series mostly up to about 46 µM
Conditions: SKMM1 myeloma viability, CellTiter-Glo ATP, 48 h; viability: hits give low values
Procedure, shortened: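 Myeloma cells (500/well) treated with MIPE 4.0 compounds for 48 h at 37 °C, 5% CO2. Viability read as ATP via CellTiter-Glo luminescence after 5 min at RT; DMSO-only wells = 100%, media-only = 0% viability.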
In the case of `O=C1C=CC[C@@H]2[C@H]3CCCN4CCC[C@@H](CN12)[C@@H]34`, the viability is reported as 117% (inactive). For `Cc1nc(-c2ccc(-c3ccc(C(=O)N4CCc5cc6c(cc54)C4(CCN(C)CC4)CO6)cc3)c(C)c2)no1`, the viability was 124% (inactive). For `N=c1c2c(-c3ccccc3)c(-c3ccccc3)n(Cc3ccccc3)c2ncn1C1CCC(O)CC1` (stereo not drawn), the Potency was 16.6 µM (active). For `Cc1c(N)nc([C@H](CC(N)=O)NC[C@@H](N)C(N)=O)nc1C(=O)N[C@H](C(=O)N[C@@H](C)[C@H](O)[C@@H](C)C(=O)N[C@@H](C(=O)NCCc1nc(-c2nc(C(=O)NCCC[S+](C)C)cs2)cs1)[C@@H](C)O)C(O[C@H]1O[C@H](CO)[C@H](O)[C@@H](O)[C@@H]1O[C@H]1O[C@H](CO)[C@@H](O)[C@H](OC(N)=O)[C@H]1O)c1cnc[nH]1` (stereo partly drawn), the viability was 89.3% (inactive). For `Cc1ccccc1-n1c(Cn2ncc3c(N)ncnc32)nc2cccc(C)c2c1=O`, the Potency was 5.26 µM (active). For `CCOC(=O)c1cncn1[C@H](C)c1ccccc1`, the Potency was 7.43 µM (active). With `CC[C@H]1C=CC=CC[C@@H](C)[C@H](O)[C@@](C)(O)C(=O)[C@@H](C)[C@H](O)[C@@H](C)C(=O)[C@@H](C)[C@H](O)[C@@H](C)C=CC(=O)O[C@@H]2[C@@H](C)[C@H](CC1)O[C@]1(CC[C@H](C)[C@H](C[C@@H](C)O)O1)[C@H]2C` the Potency was 20.9 µM (active). In the case of `N#C[C@H](O[C@@H]1O[C@H](CO[C@@H]2O[C@H](CO)[C@H](O)[C@H](O)[C@H]2O)[C@H](O)[C@H](O)[C@H]1O)c1ccccc1`, the Potency is reported as 20.9 µM (active). In the case of `CC1=NN=C(c2ccc(N)cc2)c2cc3c(cc2C1)OCO3`, the viability is reported as 125% (inactive). With `Cc1c(C(=O)c2cccc3ccccc23)c2cccc3c2n1[C@H](CN1CCOCC1)CO3` the Potency was 23.5 µM (active). For `CN[C@@H]1Cc2cccc3[nH]c(=O)n(c23)C1`, the viability was 93.2% (inactive). With `CC(O)=C(C#N)C(=O)Nc1cc(Br)ccc1Br` the Potency was 20.9 µM (active). With `C[C@]12Cc3cn[nH]c3C[C@@H]1CC[C@@H]1[C@H]2CC[C@@]2(C)[C@H]1CC[C@]2(C)O` the Potency was 3.32 µM (active). In the case of `COC[C@H]1OC(=O)c2coc3c2[C@@]1(C)C1=C(C3=O)[C@@H]2CC[C@H](O)[C@@]2(C)C[C@@H]1OC(C)=O`, the Potency is reported as 7.43 µM (active). For `CN(C)NC(=O)CCC(=O)O`, the viability was 111% (inactive). With `COc1ccc(C(=O)c2c(C)n(CCN3CCOCC3)c3cc(I)ccc23)cc1` the Potency was 16.6 µM (active). With `O=C(NCC1CCOCC1)c1cnc(Nc2ccc(Cl)cc2Cl)nc1C(F)(F)F` the viability was 104% (inactive). With `O=C(Nc1ccncc1)C(=O)c1cn(Cc2ccc(Cl)cc2)c2ccccc12` the Potency was 0.418 µM (active).
